Reference: publication PMC8384837, “Expanding the binding specificity for RNA recognition by a PUF domain”
Changes are numbered by the printed parent chain.

Key:
Assay in all cases: yeast three-hybrid, YBZ-1, SC-Leu-His + 0.5 mM 3-AT, 4 days
Conditions in all cases: tags: N-Gal4 AD-HA kept; label: inside an RPR1-promoter hybrid RNA with tandem MS2 sites; ssRNA
[1] = target: T1, PUM1 PUF domain R6-VYM (Homo sapiens, UniProt Q14671 828-1176, N1043V;Q1047M)
T1 sequence: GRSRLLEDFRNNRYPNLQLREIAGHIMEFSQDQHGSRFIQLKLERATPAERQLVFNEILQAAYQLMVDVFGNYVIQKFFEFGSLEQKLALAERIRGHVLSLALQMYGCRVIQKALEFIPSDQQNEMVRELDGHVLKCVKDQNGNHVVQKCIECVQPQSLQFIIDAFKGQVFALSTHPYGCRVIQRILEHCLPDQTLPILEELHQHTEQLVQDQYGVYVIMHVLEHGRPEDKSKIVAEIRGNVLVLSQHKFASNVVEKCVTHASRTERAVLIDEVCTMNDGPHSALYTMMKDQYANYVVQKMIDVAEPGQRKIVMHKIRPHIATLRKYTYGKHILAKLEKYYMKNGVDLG
Method in brief: (§1)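 The interaction score is the log change in how often each variant appears, from input to selection. Frequencies came from PCR-amplified, Illumina-sequenced repeat regions of Pumilio-1 PUF domain libraries grown in strain YBZ-1 (LexA–MS2 coat fusion, HIS3 reporter) alongside matching RNA elements. Input plates were SC-Leu and selection plates were SC-Leu-His + 0.5 mM 3-AT, each for four days, and the log2 calculation used a pseudocount of 1 where a variant was absent.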

[2] = target: PUM1 PUF domain R3-DFE (Homo sapiens, UniProt Q14671 828-1176, C935D;R936F;Q939E)
Method in brief: as §1

[3] = target: T2, PUM1 PUF domain R6-NRQ (Homo sapiens, UniProt Q14671 828-1176, Y1044R)
T2 sequence: T1 sequence with V216N, Y217R, M220Q
Method in brief: as §1

[4] = target: PUM1 PUF domain R8-KFH (Homo sapiens, UniProt Q14671 828-1176, N1122K;Y1123F;Q1126H)
Method in brief: as §1

[5] = target: T3, PUM1 PUF domain R6-FYR (Homo sapiens, UniProt Q14671 828-1176, N1043F;Q1047R)
T3 sequence: T1 sequence with V216F, M220R
Method in brief: as §1

[6] = target: PUM1 PUF domain R3-LYQ (Homo sapiens, UniProt Q14671 828-1176, C935L;R936Y)
Method in brief: as §1

[7] = target: PUM1 PUF domain R4-SCM (Homo sapiens, UniProt Q14671 828-1176, N971S;H972C;Q975M)
Method in brief: as §1

[8] = target: PUM1 PUF domain R3-RPS (Homo sapiens, UniProt Q14671 828-1176, C935R;R936P;Q939S)
Method in brief: as §1

[9] = target: PUM1 PUF domain R8-KWW (Homo sapiens, UniProt Q14671 828-1176, N1122K;Y1123W;Q1126W)
Method in brief: as §1

[10] = target: PUM1 PUF domain R4-VHH (Homo sapiens, UniProt Q14671 828-1176, N971V;Q975H)
Method in brief: as §1

[11] = target: PUM1 PUF domain R4-EHR (Homo sapiens, UniProt Q14671 828-1176, N971E;Q975R)
Method in brief: as §1

[12] = target: PUM1 PUF domain R5-RSR (Homo sapiens, UniProt Q14671 828-1176, C1007R;R1008S;Q1011R)
Method in brief: as §1

[13] = target: PUM1 PUF domain R5-GKD (Homo sapiens, UniProt Q14671 828-1176, C1007G;R1008K;Q1011D)
Method in brief: as §1

[14] = target: PUM1 PUF domain R5-GCR (Homo sapiens, UniProt Q14671 828-1176, C1007G;R1008C;Q1011R)
Method in brief: as §1

[15] = target: PUM1 PUF domain R5-SQS (Homo sapiens, UniProt Q14671 828-1176, C1007S;R1008Q;Q1011S)
Method in brief: as §1

[16] = target: PUM1 PUF domain R8-PYH (Homo sapiens, UniProt Q14671 828-1176, N1122P;Q1126H)
Method in brief: as §1

[17] = target: PUM1 PUF domain R1-KAS (Homo sapiens, UniProt Q14671 828-1176, S863K;R864A;Q867S)
Method in brief: as §1

[18] = target: PUM1 PUF domain R1-RVQ (Homo sapiens, UniProt Q14671 828-1176, S863R;R864V)
Method in brief: as §1

[19] = target: PUM1 PUF domain R7-RFP (Homo sapiens, UniProt Q14671 828-1176, S1079R;N1080F;E1083P)
Method in brief: as §1

[20] = target: PUM1 PUF domain R2-GFD (Homo sapiens, UniProt Q14671 828-1176, N899G;Y900F;Q903D)
Method in brief: as §1

GGCUAGAACUAGUGGAUCCCCCGGCGCCCGGCGGCUCGAGCCCGGGUAAGUGAAAAUAGUCUGCAUGCCGCCGGGCGCCAUGCCUGCAGGUCGACUCUAGAAAACAUG
binding signal [1]: 6.6 log2 enrichment (interaction score)

GGCUAGAACUAGUGGAUCCCCCGGCGCCCGGCGGCUCGAGCCCGGGUAAGUGUAAAUAGUCUGCAUGCCGCCGGGCGCCAUGCCUGCAGGUCGACUCUAGAAAACAUG
binding signal [1]: 2.8 log2 enrichment (interaction score) | binding signal [2]: 2.28 log2 enrichment (interaction score) | binding signal [3]: 7.58 log2 enrichment (interaction score) | binding signal [4]: 2.89 log2 enrichment (interaction score) | binding signal [5]: 4.96 log2 enrichment (interaction score) | binding signal [6]: 3.33 log2 enrichment (interaction score) | binding signal [7]: 2.65 log2 enrichment (interaction score) | binding signal [8]: 0.42 log2 enrichment (interaction score) | binding signal [9]: 3.43 log2 enrichment (interaction score)

GGCUAGAACUAGUGGAUCCCCCGGCGCCCGGCGGCUCGAGCCCGGGUAAGUGUACAUAGUCUGCAUGCCGCCGGGCGCCAUGCCUGCAGGUCGACUCUAGAAAACAUG
binding signal [10]: 5.04 log2 enrichment (interaction score) | binding signal [11]: 3 log2 enrichment (interaction score) | binding signal [7]: 3.79 log2 enrichment (interaction score)

GGCUAGAACUAGUGGAUCCCCCGGCGCCCGGCGGCUCGAGCCCGGGUAAGUGUUAAUAGUCUGCAUGCCGCCGGGCGCCAUGCCUGCAGGUCGACUCUAGAAAACAUG
binding signal [12]: 3.79 log2 enrichment (interaction score) | binding signal [13]: 3.71 log2 enrichment (interaction score) | binding signal [14]: 3.22 log2 enrichment (interaction score)

GGCUAGAACUAGUGGAUCCCCCGGCGCCCGGCGGCUCGAGCCCGGGUAAGUGUCAAUAGUCUGCAUGCCGCCGGGCGCCAUGCCUGCAGGUCGACUCUAGAAAACAUG
binding signal [12]: 4.48 log2 enrichment (interaction score) | binding signal [13]: 2.2 log2 enrichment (interaction score) | binding signal [14]: 5.08 log2 enrichment (interaction score)

GGCUAGAACUAGUGGAUCCCCCGGCGCCCGGCGGCUCGAGCCCGGGUAAGUGUGAAUAGUCUGCAUGCCGCCGGGCGCCAUGCCUGCAGGUCGACUCUAGAAAACAUG
binding signal [15]: 3.19 log2 enrichment (interaction score)

GGCUAGAACUAGUGGAUCCCCCGGCGCCCGGCGGCUCGAGCCCGGGUAAGCGUAAAUAGUCUGCAUGCCGCCGGGCGCCAUGCCUGCAGGUCGACUCUAGAAAACAUG
binding signal [16]: 3.67 log2 enrichment (interaction score) | binding signal [4]: 3.24 log2 enrichment (interaction score) | binding signal [9]: 5.85 log2 enrichment (interaction score)

GGCUAGAACUAGUGGAUCCCCCGGCGCCCGGCGGCUCGAGCCCGGGUAAGUGUAAAUUGUCUGCAUGCCGCCGGGCGCCAUGCCUGCAGGUCGACUCUAGAAAACAUG
binding signal [17]: 3.9 log2 enrichment (interaction score) | binding signal [18]: 4.43 log2 enrichment (interaction score)

GGCUAGAACUAGUGGAUCCCCCGGCGCCCGGCGGCUCGAGCCCGGGUAAGUCUAAAUAGUCUGCAUGCCGCCGGGCGCCAUGCCUGCAGGUCGACUCUAGAAAACAUG
binding signal [19]: 5.14 log2 enrichment (interaction score)

GGCUAGAACUAGUGGAUCCCCCGGCGCCCGGCGGCUCGAGCCCGGGUAAGUGUAUAUAGUCUGCAUGCCGCCGGGCGCCAUGCCUGCAGGUCGACUCUAGAAAACAUG
binding signal [11]: 3.83 log2 enrichment (interaction score)

GGCUAGAACUAGUGGAUCCCCCGGCGCCCGGCGGCUCGAGCCCGGGUAAGUGUAAAUCGUCUGCAUGCCGCCGGGCGCCAUGCCUGCAGGUCGACUCUAGAAAACAUG
binding signal [18]: 4.56 log2 enrichment (interaction score)

GGCUAGAACUAGUGGAUCCCCCGGCGCCCGGCGGCUCGAGCCCGGGUAAGUGUAAAGAGUCUGCAUGCCGCCGGGCGCCAUGCCUGCAGGUCGACUCUAGAAAACAUG
binding signal [20]: 4.7 log2 enrichment (interaction score)

GGCUAGAACUAGUGGAUCCCCCGGCGCCCGGCGGCUCGAGCCCGGGUAAGUGUAAUUAGUCUGCAUGCCGCCGGGCGCCAUGCCUGCAGGUCGACUCUAGAAAACAUG
binding signal [8]: 3.4 log2 enrichment (interaction score)
